Screening results deposited in PubChem by National Center for Advancing Translational Sciences (NCATS).
An excerpt weighted towards active compounds, which were near 7.3% of everything screened.
NPC1 promoter act: qHTS Assay for NPC1 Promoter Activators | Huh7 NPC1 promoter luciferase reporter, 24 h | Potency, µM (top dose mostly 9.22 µM), actives largely listed as activators | 320,000 tested, 2.4% active; note: nearly all actives have a fitted effect of over 60% in size
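Stable NPC1-promoter luciferase Huh7 line; cpd (DMSO) 24 h, 37 °C, 5% CO2; Amplite luciferase reagent 10 min RT; luminescence readout. qHTS format.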
FLuc modulator: qHTS profiling assay for firefly luciferase inhibitor/activator using purifed enzyme and Km concentrations of substrates (counterscreen for miR-21 project) | Luciferin 4-monooxygenase (Photinus pyralis), P08659 | Potency, µM (doses to about 57.5 µM), most hits filed as inhibitors | purified FLuc, Km substrates, luminescence inhibition | 360,000 tested, 6.9% active; note: nearly all actives have a fitted effect of over 55% in size
Target sequence (P08659 whole entry, looked up): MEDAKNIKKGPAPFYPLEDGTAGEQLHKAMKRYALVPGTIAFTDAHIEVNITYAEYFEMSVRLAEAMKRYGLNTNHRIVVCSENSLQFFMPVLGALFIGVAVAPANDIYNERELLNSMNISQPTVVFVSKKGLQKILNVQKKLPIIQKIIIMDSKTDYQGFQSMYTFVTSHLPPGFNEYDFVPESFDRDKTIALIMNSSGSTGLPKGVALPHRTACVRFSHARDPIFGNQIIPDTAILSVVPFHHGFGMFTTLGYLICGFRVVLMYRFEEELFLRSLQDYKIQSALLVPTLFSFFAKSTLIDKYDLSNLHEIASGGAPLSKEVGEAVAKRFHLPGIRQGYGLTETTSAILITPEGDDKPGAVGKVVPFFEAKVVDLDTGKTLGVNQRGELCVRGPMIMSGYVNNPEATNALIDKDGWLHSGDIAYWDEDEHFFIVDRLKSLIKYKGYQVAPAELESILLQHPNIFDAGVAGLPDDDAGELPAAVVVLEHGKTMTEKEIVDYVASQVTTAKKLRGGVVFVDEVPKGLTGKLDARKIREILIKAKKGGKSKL
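Purified P. pyralis luciferase, 10 nM final, with Km-level 10 uM D-luciferin and 10 uM ATP in 50 mM Tris acetate pH 7.5, 10 mM Mg acetate, 0.01% Tween-20, 0.05% BSA; 6-point qHTS titration about 60 µM downward; luminescence read.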
Luc counter: Counterscreen for Luciferase (Kinase-Glo TM) Inhibition. Kinase-Glo luciferase, ATP luminescence, 8 min. Potency, µM (highest dose often 38.3 µM), most hits filed as inhibitors. 200,000 tested, 0.28% active; note: nearly all actives have a fitted effect of over 60% in size
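Kinase-Glo luciferase light output from ATP and luciferin was measured with 10 uM ATP, within the enzyme's linear range. Buffer: 50 mM imidazole pH 7.2, 50 mM KCl, 7 mM MgCl2, 0.01% Tween 20, 0.05% BSA; luminescence read after 8 min at ambient temperature.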
SMN2 splice up: qHTS Assay for Enhancers of SMN2 Splice Variant Expression | AID 1458, 2008 | 210,000 tested, 2.8% active | HEK293 SMN2-luciferase splicing reporter, luminescence, 30-36 h | Potency, µM (top dose mostly 46.1 µM), usual class: activators; note: nearly all actives have a fitted effect of over 55% in size
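HEK293 cells carry an SMN2 […]–luciferase reporter in which exon 7 inclusion puts luciferase in frame. Cells were plated 10-12 h before compound addition, then incubated 30-36 h at 37C. ONE-Glo luminescence was read; sodium butyrate at 4.5 mM final served as control.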
Rab9 prom act: qHTS Assay for Rab9 Promoter Activators. Huh7 Rab9 promoter-luciferase reporter, luminescence, 24 h. Potency, µM (highest dose often 9.22 µM), usual class: activators. 320,000 tested, 2.8% active; note: nearly all actives have a fitted effect of over 60% in size
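Luminescence read-out: Huh7 cells stably expressing Rab9-luciferase, treated 24 h with compound at 37 °C, then lysed with luciferase reagent for 10 min at ambient before reading.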
ELG1 genotox: qHTS screen for small molecules that induce genotoxicity in human embryonic kidney (HEK293T) cells expressing luciferase-tagged ELG1 | HEK293T ELG1-luciferase reporter, luminescence, 16 h | Potency, µM (titrated, usually from 46 µM), most hits filed as activators | 330,000 tested, 1.3% active | AID 504466, 2011; note: nearly all actives have a fitted effect of over 60% in size
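HEK293T cells expressing luciferase-tagged ELG1 were exposed to compound or DMSO vehicle for 16 hr at 37 °C and 5% CO2. Luciferase activity was then measured with ONE-Glo after 30 min at room temperature.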
Numbers stand for hits; . = inactive; ? = inconclusive; / = no result shown; [ ] = dose if it differs, or a comment. Calls come from the whole dose curve; as a rule, active = well fitted curve in the direction sought with a large enough effect; inconclusive = small, poorly fitted or top-dose-only effect, or another doubt; inactive = no such curve, though single readings can be large; an effect the other way counts as inactive or inconclusive.

SMILES | NPC1 promoter act | FLuc modulator | Luc counter | SMN2 splice up | Rab9 prom act | ELG1 genotox
COCCn1c(=O)[nH]c2cc(C(=O)Nc3cc(OC)c(OC)c(OC)c3)ccc2c1=O | . | . | / | / | . | .
Fc1cccc(/C=N/N=C/c2cccc(F)c2)c1 | ? | 2.69µM | . | . | ? | ?
COc1ccc(C(=O)Nc2cccc(OCc3cc(=O)n4c5c(sc4n3)CCCC5)c2)cc1OC | / | 2.4µM | / | . | / | /
COc1cc(C(=O)N2CCSCC2)ccc1OC1CCN(C(C)=O)CC1 | . | . | / | / | . | .
CCC(C(=O)Nc1nc(C)c(C)s1)c1ccccc1 (stereo not given) | . | ? | / | / | . | .
S=C(Nc1ccc(Cl)cc1)NC1CC2CCCC(C1)N2C1CC1 (stereo not given) | . | . | . | . | . | .
N/C(=N\OC(=O)Cc1ccc([N+](=O)[O-])cc1)c1cccc(Br)c1 | . | . | . | / | . | .
Cc1ccc(-c2[nH]n3c(=O)c4c(nc3c2C)CCCC4)cc1 | ? | ? | . | . | ? | ?
Clc1ccc(-c2nc3cc(CN4CCCCC4)ccc3o2)cc1 | 1.78µM | 10.7µM | / | / | 2.82µM | ?
CCN(CC)S(=O)(=O)c1ccc(N2CC(C(=O)NCCC3=CCCCC3)CC2=O)cc1 (stereo not given) | . | . | / | / | . | .
COc1ccc(-c2cc3nc(C)cc(-c4ccc(OC)cc4)n3n2)cc1 | . | ? | / | / | . | .
O=C(Nc1cccc(-c2csc(Nc3ccc(Cl)cc3)n2)c1)c1ccccc1 | . | 12µM | / | / | . | .
N/C(=N\OC(=O)CCCOc1ccccc1)c1cccc(Br)c1 | . | ? | . | . | . | .
O=C1C2C(C(=O)N1c1ccc3c(c1)OCO3)C1C=CC2C12CC2 (stereo not given) | . | 17µM | . | . | . | .
N#C/C(=C\c1cccc([N+](=O)[O-])c1)c1ccccn1 | . | . | . | . | ? | ?
O=C1NC(c2ccc(Cl)cc2)Nc2ccccc21 (stereo not given) | . | . | . | / | . | .
C=CCn1cccc(C(=O)Nc2ccc(OCC)cc2)c1=O | ? | 17µM | . | . | ? | .
Cc1nc(C)c(-c2csc(Nc3cccc(O)c3)n2)s1 | ? | 11µM | . | / | ? | ?
CN1c2ccsc2C(O)=C(C(=O)Nc2ccccc2)S1(=O)=O | . | 15µM | . | . | . | .
CCCCC(=O)Nc1cccc(NC(=O)CC)c1 | . | .[2.3 µM] | . | . | . | .
CCOC(=O)N1CCC(NC(=O)Cn2cc3c(n2)CCC(C)C3)CC1 (stereo not given) | . | . | . | . | . | .
COc1ccc(N2Cc3ccc(C(=O)N/N=C\c4ccc(O)cc4O)cc3C2)cc1 | ? | 15µM | / | / | ? | .
O=C(CCC(=O)N1CCOc2ccccc21)NCCCN1CCN(Cc2ccccc2)CC1 | . | . | / | / | . | .
Brc1ccc(-c2ncc3ccccn23)cc1 | 3.16µM | 13.5µM | / | / | 3.16µM | ?
CCc1cc(=O)oc2cc(OCc3ccc(C(=O)O)o3)ccc12 | ? | 27µM | / | / | ? | .
SMILES | NPC1 promoter act | FLuc modulator | Luc counter | SMN2 splice up | Rab9 prom act | ELG1 genotox
Cc1ccc(-c2nc(N3CCOCC3)sc2C(=O)N2CCOCC2)cc1 | . | . | . | . | . | .
Cc1cccc(Nc2nc(C)cc(C)n2)c1 | . | . | / | / | . | .
COc1ccc(-c2csc(N3C(=O)C4C5c6ccccc6C(c6ccccc65)C4C3=O)n2)cc1 (stereo not given) | . | . | . | . | . | .
O=C(NCCc1ccccc1)C1=COCCO1 | 2.51µM | 16.9µM | / | / | 3.16µM | ?
N/C(=N\OC(=O)CSc1ccccc1)c1ccccn1 | . | 13.5µM | / | / | . | ?
Cc1ccccc1C(=O)NC(C)c1ccc2c(c1)CCCC2 (stereo not given) | . | . | . | . | . | .
Cc1ccc(OCc2nc3ccccc3[nH]2)cc1 | 1.4µM | 1.3µM | . | 3.5µM | 0.63µM | ?
Cc1cc(C)c(C(=O)COC(=O)c2nn(C)c(=O)c3ccccc23)cc1C | . | 11µM | / | / | . | .
Cc1c(/C=C/C(=O)c2ccc(O)cc2)cnn1C | ? | 11µM | . | ? | ? | 21µM
NC(=O)c1sc2nc(-c3cccs3)ccc2c1N | ? | 9.53µM | / | / | ? | ?
O=C(O)c1cc(-c2ccc3c(c2)OCCO3)n[nH]1 | . | 11µM | . | / | . | .
COc1ccc(NC(=O)c2oc3ccccc3c2NC(=O)c2ccco2)cc1 | . | 13µM | . | . | . | .
Cc1ccnc2nc(C(=O)Nc3ccc4c(c3)OCO4)nn12 | 1.8µM | 11µM | 13µM | 11µM | 1.6µM | 2.6µM
COc1cc(C)ccc1OCCCCN1CC(C)OC(C)C1 (stereo not given) | . | . | . | . | . | .
Cc1cc(Cl)ccc1OCC(=O)Nc1ccccc1CO | . | 21.3µM | . | . | . | ?
O=C(COc1ccc(Cl)cc1Cl)NN=C1CCCCC1 | . | 7.57µM | . | . | . | .
CN(CCCC1CCCC1)C(=O)CCc1nnc(-c2ccccc2)o1 | ? | 12µM | . | 12.6µM | 2.51µM | 20.6µM
COc1cccc(C(=O)Nc2ccccc2)c1 | ? | 23.9µM | . | ? | ? | ?
CC(=O)c1ccc(OC(=O)C2c3ccccc3Oc3ccccc32)cc1 | . | . | . | . | . | .
CCN(CC)S(=O)(=O)c1cccc(-c2nnc(SCCCC(=O)c3ccccc3)o2)c1 | . | ? | . | . | . | .
O=C1c2ccccc2C(=O)N1CCCC[C@]12Cc3ccccc3C(O1)c1c(c3ccccc3oc1=O)O2 | .[1.84 µM] | .[11.5 µM] | / | / | .[1.84 µM] | /
CCSc1nnc(NC(=O)CSc2nccn2-c2cc(C)cc(C)c2)s1 | . | . | / | / | . | .
CCOC(=O)C1CCN(C(=O)C2CCN(S(=O)(=O)c3cccc4nsnc34)CC2)CC1 | . | . | / | / | . | .
COc1ccc(Nc2nc(-c3sc(C)nc3C)cs2)c(OC)c1 | . | ? | / | / | . | .
O=C(CSc1nc2ccsc2c(=O)n1Cc1ccccc1F)NCc1ccccc1 | / | . | / | / | / | /
SMILES | NPC1 promoter act | FLuc modulator | Luc counter | SMN2 splice up | Rab9 prom act | ELG1 genotox
COc1ccc(CNC(=O)COc2cccnc2[N+](=O)[O-])cc1OC | . | . | / | / | .[1.84 µM] | .
O=S(=O)(Nc1ccc(-c2ccc(N3CCCCC3)nn2)cc1)c1ccc(OC(F)(F)F)cc1 | / | 21.3µM | / | / | / | /
CCOC(=O)c1[nH]cnc1N=Nc1c(O)ccc2ccccc12 | . | ? | . | . | . | ?
C=CCNC(=O)c1ccccc1NC(=O)Nc1ccccc1 | . | 19µM | . | . | . | .
Cc1ccc(C(=O)NC(=S)Nc2ccc(N3CCOCC3)cc2)c(C)c1 | . | . | . | . | . | .
Nc1ccc(-c2ccc(C(=O)O)s2)cn1 | . | 19µM | . | . | . | .
CCC(=O)c1ccc(N2CCCC2)c(F)c1 | . | 17µM | . | . | . | .
CN(C)/C=C(\C#N)c1nc2ccccc2[nH]1 | . | ? | . | . | . | ?
